# The whole screen tested about 48,000 compounds, of which about 13,000 (27%) showed an effect of 50% or more. The list shows a part of the results.
# Tested on: Wolbachia pipientis
# Test: Anti-Wolbachia Cell-Based Screen
# Assay type: functional
# Set-up: scale not given: in the data most compounds retested in dose-response had high values
# Conditions: 5 µM
row,Structure (SMILES),Percent Effect [%]
1,COCCC(=O)N1C[C@@H](O)[C@H](N2CCN(c3ccccc3)CC2)C1,133.4
2,CC(C)NC(=O)NCc1ccnc(N(C)C)n1,-10.55
3,Cc1ccccc1N1CCN(C(=O)c2ncc(F)cc2F)C(C)C1 (centres undefined),9.425
4,Cc1nc(-c2ccccc2C)n(CC(=O)NC(C)C2CC2)n1 (centres undefined),-5.719
5,CC(=O)N1CCCCCC1C1CCN(Cc2nc(C3CC3)no2)CC1 (centres undefined),-6.899
6,CNC(=O)CCc1cc(C2CCCCN2C)nc(C)n1 (centres undefined),129.2
7,Cc1cc(N(C)C)nc(N2CCN(Cc3nccn3C)CC2)n1,-14.83
8,Cc1cnc(N2CCC3(C2)CN(S(=O)(=O)C2CC2)C3)nc1,-23.78
9,O=C(c1ccnn1-c1ccc2ccccn12)N1CCCC1,84.68
10,CCN(CC)C(=O)CN(C)C1CCc2ccccc21 (centres undefined),-5.842
11,O=C(C1CCOc2ccccc2C1)N1Cc2cnn(CCO)c2C1 (centres undefined),-2.46
12,CCn1cc(S(=O)(=O)NC2CCCN(CC3CCCCC3)C2)cn1 (centres undefined),19.95
13,CC(C)=CCN1C[C@H]2CC[C@@H]1CN(C(=O)c1ccc3[nH]cnc3c1)C2,1.607
14,CS(=O)(=O)NCC1CCN(C(=O)Oc2ccccc2)CC1,-10.63
15,CN1CCOC(CNCc2ccc(OCc3ccccn3)cc2)C1 (centres undefined),111
16,CCC[C@@H]1CN(Cc2c[nH]c(CC3CCCC3)n2)C[C@H]1C(=O)O,-10.74
17,CCC1CN(c2cnn(-c3ccccc3)c(=O)c2Cl)CCO1 (centres undefined),4.552
18,Br.COc1ccc(OCCc2cc(C3CCN(CC(C)C)C3)n[nH]2)cc1 (centres undefined),140.6
19,COCCC(=O)N1CCn2c(COCC3CC3)cnc2C1C (centres undefined),-18.59
20,CN(C)S(=O)(=O)N1CCC(Oc2ccc(C#N)cc2)CC1,-11.9
21,O=C(c1cccc(S(=O)(=O)NCCCn2cccn2)c1)N1CCOCC1,-8.398
22,CC(C)OCCOCc1cccc(NC(=O)NCCn2ccnc2)c1,1.646
23,Cn1cc(Cl)cc1C(=O)N1CCCN(Cc2cccs2)CC1,6.765
24,Cc1ccc(N2CCCc3sc(C(=O)NCc4ccncc4)nc32)nn1,-3.066
25,CCCS(=O)(=O)NCC1OCCc2cn(CC3CCOCC3)nc21 (centres undefined),-15.6

row,Structure (SMILES),Percent Effect [%]
1,Cc1nn(C)c(C)c1CN(Cc1cccn1-c1cccnc1)C(C)C,-3.784
2,CN(C)CCO[C@H]1CN(Cc2cccc(C#N)c2)[C@@H]2COC[C@H]12.O=C(O)C(F)(F)F.O=C(O)C(F)(F)F,-16.47
3,CC(C)=CCN1C[C@@H](C(=O)O)C[C@H](C(=O)Nc2ccc(C)nc2)C1,93.94
4,CCNC(=O)NC(=O)C(C)N1CCCc2cc(OC)ccc2C1 (centres undefined),-0.429
5,O=C(Cn1cc(C(=O)O)ccc1=O)Nc1ccc(F)cc1Cl,-4.302
6,Cc1cc(CN2CCOC(CN(C)C)C2)no1 (centres undefined),-11.72
7,CN(Cc1cnccn1)C(=O)c1ccnc(OC2CCC2)c1,-12.54
8,O=C1[C@@H]2CCN(CC3CC3)C[C@@H]2OCCN1c1ccsc1,-4.722
9,CC1N(CC2CC2)C(=O)COC12CCN(C(=O)c1cccs1)CC2 (centres undefined),8.45
10,Cc1ccsc1C(=O)N1Cc2ccccc2C2(CCN(C)CC2)C1,0.4591
11,CN(C)CC(=O)N1Cc2nc(C(=O)NCc3ccccc3)oc2C1,4.563
12,O=C(NC1CCCN(CCCc2ccccc2)C1)c1ccc(Cl)s1 (centres undefined),85.82
13,CNC(=O)CN1CCOC(c2ccccc2C(F)(F)F)C1 (centres undefined),-19.7
14,Cn1nc(Cn2ccnc2)c2c1CN(c1nccs1)C2.O=C(O)C(F)(F)F.O=C(O)C(F)(F)F,4.707
15,FC(F)(F)CN1CCC(CCNc2ncccn2)CC1,-5.19
16,O=C(O)C(F)(F)F.O=C(O)[C@]12CCCN(C3CCOC3)C[C@H]1CN(c1nncs1)C2 (some centres undefined),113.4
17,Cc1occc1C(=O)N1CCCC2(CCN(CCN3CCCC3)C2=O)C1.O=C(O)C(F)(F)F (centres undefined),-1.514
18,COC(=O)CCNC(=O)c1nnn(-c2ccc(C)cc2)c1C1CC1,120.1
19,CCc1nnc2ccc(NCC3(O)CCOCC3)nn12,-3.397
20,CN1CCCC2(CCN(C(=O)Cn3ncc4ccccc4c3=O)C2)C1=O (centres undefined),88.86
21,O=C(c1ccccn1)N1CC[C@H]2C(=O)N(c3ccsc3)CCO[C@H]2C1,-15.02
22,CCOc1ccc(N2CCC(C(O)c3ccccc3)CC2)nn1 (centres undefined),-5.535
23,COc1c(C2CCCN2Cc2nccn2C)c(C)nn1C (centres undefined),8.453
24,CCc1ccc(CN2CCN(c3ccc(C#N)cc3)C(=O)C2)nc1,-14.58
25,Cc1nc(COC(=O)c2cccc3c2OCCO3)no1,110.5

row,Structure (SMILES),Percent Effect [%]
1,CNc1ncc(CN2CCCC2c2[nH]ncc2C(=O)N(C)C)cn1 (centres undefined),118.3
2,COCCN1CCN(Cc2nccs2)[C@H]2CS(=O)(=O)C[C@H]21,-12.76
3,CCC(C)(CC(=O)OC)NCc1noc(C)n1 (centres undefined),-21.8
4,O=C(c1ccc(Cl)c(Cl)c1)N1CCCCC1C1OCCO1 (centres undefined),4.358
5,Cc1oc(CNC(=O)Cc2ccc3ccccc3c2)cc1C(=O)O,-0.3002
6,Cc1cc(=O)n2nc(Oc3ccc(C#N)cc3Cl)sc2n1,80.29
7,O=C(c1ccc(C(F)(F)F)cc1)N1C[C@@H](CN2CCCCC2)[C@@H](CO)C1,-17.56
8,N#Cc1c(Cl)nsc1N1CCN(CC2CCCCC2)CC1,3.475
9,O=C1c2cnc(N3CCOCC3)nc2CN1c1ccc2c(c1)OCO2,-5.261
10,COc1ncccc1C1CC(=O)NCc2nc3ccccn3c21 (centres undefined),-11.47
11,C[C@@H]1CN(Cc2ccncc2)C[C@@]1(O)C1CC1,102.1
12,O=C(O)C(F)(F)F.O=C1CC2(CCCCN2C(=O)c2ccncc2)CN1CC1CC1 (centres undefined),106.2
13,O=C(Oc1ccccc1)N1CCC(CNS(=O)(=O)c2cccnc2)CC1,12.7
14,COc1nn(C)cc1C(=O)N1CCC(c2ccccc2)C1 (centres undefined),121.1
15,CC(=O)c1cc(CC(=O)NCc2ccc(CN(C)C)cc2)cs1,-9.398
16,CN1CCN(CC2CC2)C(=O)c2cnc(N3CCOCC3)nc21,128
17,Cc1ccc(CS(=O)(=O)CC(=O)NCc2ccccc2F)cc1,-26.12
18,O=C(c1ccoc1)N1CCc2ncnc(NCc3ccccn3)c2CC1,2.356
19,O=C(NCc1ccccn1)[C@@H]1COC[C@H]2CN(c3ncccn3)C[C@H]21.O=C(O)C(F)(F)F.O=C(O)C(F)(F)F,-2.042
20,CC(C)S(=O)(=O)NCC1CCCN(C(=O)c2cccnc2)C1 (centres undefined),-9.569
21,c1cnn(CCNCCCOc2ccc3c(c2)OCO3)c1,-9.966
22,COc1cc(Cl)ccc1CNC(=O)N(C)C(C)CS(C)(=O)=O (centres undefined),2.125
23,CCc1cnc2c(c1Nc1ccc3c(c1)OCO3)c(=O)n(C)c(=O)n2C,105.3
24,Cc1cc(=O)[nH]c(-n2nc(C)c(CCC(=O)NCC(C)C)c2C)n1,133.4

# — ChEMBL document CHEMBL3988442, “University of Dundee, Small-Polar-MMV Screening Library” (2021)
